{"source": "PubChem BioAssay (Tox21)", "note": "Values joined by “and” are separate entries in the source; they are usually repeats but may differ in a detail not shown here. Equal entries are not always repeated. Inconclusive results are not listed. A number with no mark means an inactive call. Active and inactive are the calls of the source. The call rests on the fitted dose curve; in most records, active means well fitted cell-killing curve with a large enough effect in the repeat runs; inconclusive means weak or mixed curves, or effect the other way; inactive means flat fitted curve, though single readings scatter. On the % scale 0 is the no-effect control and ±100 the full control effect; potency means the concentration at half of the fitted maximal effect."}
{"test": "qHTS assay to identify small molecule that activate the aryl hydrocarbon receptor (AhR) signaling pathway - cell viability counter screen (AID 743086); further: nearly all actives have a fitted effect of over 45% in size;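 on viability change, negative = cytotoxic: HepG2 liver cells carrying the AhR DRE luciferase reporter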", "conditions": "HepG2-AhR-luc viability, CellTiter-Fluor, 24 h; series mostly up to 70.3 µM; viability change, negative = cytotoxic: at the top concentration", "from_the_text": "U.S. Tox21 Program National Center for Advancing Translational Sciences [NCATS] NIH Chemical Genomics Center [NCGC] U.S. Environmental Protection Agency [EPA] National Institutes of Environmental Health Sciences [NIEHS] National Toxicology Program [NTP] U.S. Food and Drug Administration [FDA] Tox21 Assay overview: The Aryl hydrocarbon Receptor (AhR), a member of the family of basic helix-loop-helix transcription factors, is crucial to adaptive responses to environmental changes. AhR mediates cellular responses to environmental pollutants such as aromatic hydrocarbons through induction of phase I and II enzymes but also interacts with other nuclear receptor signaling pathways A cell based HepG2-AhR-luc assay (HG2L7.5c1 cell line, developed by Dr. Michael S. Denison, University of California at Davis) was used to assess the activation of AhR. HepG2 (human hepatocellular carcinoma) cells were stably transfected with an Ah receptor-responsive firefly luciferase reporter gene plasmid containing 20 dioxin responsive elements and luciferase reporter gene. Increased luciferase activity can be used to identify the compounds that induce AhR activation. The cytotoxicity of the compounds screened against the HepG2-AhR-luc cell line was tested in parallel by measuring the cell viability using CellTiter-Fluor assay in the same wells.\nTox21 Assay Protocol Summary: 4000 cells in 5 uL/well were dispensed into white wall/solid bottom 1536-well plates using a Multidrop Combi (Thermo Fisher Scientific Inc., Waltham, MA) dispenser. After the assay plates were incubated at 37C for 5 h, 23 nL of compound or DMSO vehicle was transferred to the assay plates by a pintool station (Kalypsys, San Diego, CA). The plates were incubated at 37C for 24 hr. For cell viability measurement, 1 ul/well of CellTiter-Fluor reagent (Promega, Madison, WI) was added into the assay plates using a Flying Reagent Dispenser (FRD) (Aurora Discovery, CA),and then the assay plates were incubated at 37C for 30 min. The fluorescence intensity in the plates was measured using a ViewLux plate reader (PerkinElmer, Shelton, CT), followed by the addition of 4 uL of ONE-Glo Luciferase Assay reagent (Promega) using an FRD (Aurora Discovery). After the assay plates were incubated at room temperature for 30 min, luminescence intensity was measured using a ViewLux plate reader (Perkin Elmer)."}
{"compound": "O=C(Nc1ccc(Oc2ccc(Cl)cc2)c(Cl)c1)c1cc(I)cc(I)c1O", "viability change, negative = cytotoxic": "-9.59%"}
{"compound": "Oc1ccc2cc(SSc3ccc4cc(O)ccc4c3)ccc2c1", "Potency": "inactive"}
{"compound": "CC(C)(C)c1ccc(C(=O)O)cc1", "viability change, negative = cytotoxic": "8.63%"}
{"compound": "CC(C)(C)c1ccc(C(=O)CCCN2CCC(OC(c3ccccc3)c3ccccc3)CC2)cc1", "viability change, negative = cytotoxic": "-0.696%"}
{"compound": "C[C@H]1[C@H]2CC[C@H]3[C@@H]4CC=C5C[C@@H](N(C)C)CC[C@]5(C)[C@H]4CC[C@]23CN1C", "viability change, negative = cytotoxic": "-22.5%"}
{"compound": "O=c1cccccc1O", "viability change, negative = cytotoxic": "-2.93% [at 95 µM]"}
{"compound": "COc1cccc(N)c1", "viability change, negative = cytotoxic": "12% [at 95 µM]"}
{"compound": "Clc1ccc2nsnc2c1NC1=NCCN1", "viability change, negative = cytotoxic": "1.71%"}
{"compound": "CCCCCCCCCOC(=O)c1ccc(O)cc1", "viability change, negative = cytotoxic": "3.88%"}
{"compound": "Nc1ccc(N)c2ccccc12", "Potency": "4.32 µM (active)"}
{"compound": "O=c1[nH]sc2ccccc12", "Potency": "68.6 µM (active)"}
{"compound": "Cc1cc(CCN2CCN(c3nsc4ccccc34)CC2)cc2c1NC(=O)CC2(C)C", "Potency": "27.3 µM (active)"}
{"compound": "Cc1[nH]cnc1C[C@H]1CCc2c(C)c3ccccc3n2C1=O", "viability change, negative = cytotoxic": "-18.1%"}
{"compound": "CCCCCCCCS(=O)C(C)Cc1ccc2c(c1)OCO2", "note": "(stereo not given)", "viability change, negative = cytotoxic": "-17% [at 95 µM]"}
{"compound": "CN1CCN(CCC(=O)N2c3ccccc3Sc3ccc(C(F)(F)F)cc32)CC1", "Potency": "18.8 µM (active)"}
{"compound": "CCc1oc2ccccc2c1C(=O)c1cc(Br)c(O)c(Br)c1", "viability change, negative = cytotoxic": "-3%"}
{"compound": "NNC(=O)c1cccc(C(=O)NN)c1", "viability change, negative = cytotoxic": "-0.655%"}
{"compound": "CCCCCCCCOc1ccccc1C(=O)Nc1ccc(C(=O)OCC[N+](C)(CC)CC)cc1", "viability change, negative = cytotoxic": "-23.2%"}
{"compound": "Oc1c(Cl)cc(Cl)c2cccnc12", "viability change, negative = cytotoxic": "4.11%"}
{"compound": "Cc1onc(-c2ccccc2Cl)c1C(=O)N[C@@H]1C(=O)N2[C@@H]1SC(C)(C)[C@@H]2C(=O)O", "viability change, negative = cytotoxic": "14.8% [at 32.5 µM]"}
{"compound": "NNc1nc(-c2ccc(N)cc2)cs1", "viability change, negative = cytotoxic": "-15.6%"}
{"compound": "CCCCN1C(=O)[C@@H]([C@H](O)C2CCCCC2)NC(=O)C12CCN(Cc1ccc(Oc3ccc(C(=O)O)cc3)cc1)CC2", "Potency": "8.63 µM (active)"}
{"compound": "CC(C)c1ccc2c(c1)CC[C@H]1[C@](C)(CN)CCC[C@]21C", "Potency": "54.5 µM (active)"}
{"compound": "CN(C)[C@@H]1C(=O)C(C(N)=O)=C(O)[C@@]2(O)C(=O)C3=C(O)c4c(O)ccc(Cl)c4[C@@H](O)[C@H]3C[C@@H]12", "viability change, negative = cytotoxic": "-19.6%"}
{"compound": "COc1cc(-c2ccc(N=C=O)c(OC)c2)ccc1N=C=O", "viability change, negative = cytotoxic": "-5.53%"}
{"compound": "C[n+]1ccn(Cc2ccccc2)c1", "viability change, negative = cytotoxic": "2.6%"}
{"compound": "C=CC(=O)OCC(CO)(COC(=O)C=C)COC(=O)C=C", "Potency": "13.7 µM (active) and 27.3 µM (active)"}
{"compound": "CCCCCCCCOC(=O)c1ccc(O)cc1", "Potency": "inactive"}
{"compound": "CC(C)=CCOc1ccc(/C=C/C(=O)c2ccc(OCC=C(C)C)cc2OCC(=O)O)cc1", "viability change, negative = cytotoxic": "-4.44%"}
{"compound": "Cc1cc(C2CCCCC2)n(O)c(=O)c1", "viability change, negative = cytotoxic": "-0.681% [at 32.5 µM]"}
{"compound": "Cc1c(C)c2c(c(C)c1O)CCC(C)(COc1ccc(CC3SC(=O)NC3=O)cc1)O2", "note": "(stereo not given)", "Potency": "inactive"}
{"compound": "NNc1nc(-c2ccc([N+](=O)[O-])cc2)cs1", "viability change, negative = cytotoxic": "-16.7%"}
{"compound": "Cc1cccc(S(=O)(=O)O)c1C", "viability change, negative = cytotoxic": "0.158%"}
{"compound": "O=C1c2ccccc2Cc2ccccc21", "viability change, negative = cytotoxic": "-0.156% [at 95 µM]"}
{"compound": "CCC(C)Nc1ccc(NC(C)CC)cc1", "note": "(stereo not given)", "Potency": "55.5 µM (active)"}
{"compound": "O=C(O)c1c(Cl)cccc1Cl", "viability change, negative = cytotoxic": "0.399%"}
{"compound": "C[C@]12CCC(=O)C=C1CC[C@@H]1[C@@H]2[C@@H](O)C[C@@]2(C)[C@H]1CC[C@]2(O)C(=O)COC(=O)CCC(=O)O", "viability change, negative = cytotoxic": "2.41%"}
{"compound": "C=CC(=O)OCC(CO)(COCC(COC(=O)C=C)(COC(=O)C=C)COC(=O)C=C)COC(=O)C=C", "Potency": "6.04 µM (active)"}
{"compound": "CS(=O)(=O)CCNCc1ccc(-c2ccc3ncnc(Nc4ccc(OCc5cccc(F)c5)c(Cl)c4)c3c2)o1", "viability change, negative = cytotoxic": "-3.79%"}
{"compound": "O=Cc1cc(O)ccc1Br", "viability change, negative = cytotoxic": "-1.91% [at 95 µM]"}
